The values below come from PubChem BioAssay.

A short description of test [1]: antimalarial activity against Dd2 strain (AID 2302;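 active means growth inhibition above 50% at the single 2 µM test dose, taken to imply half-maximal potency below 2 µM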;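 further: 0% = DMSO untreated growth and 100% = chloroquine plus artemisinin killed control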). The settings on record: P. falciparum Dd2 in RBCs, LDH growth readout, 72 h; at 2 µM; stronger effect = higher value.
A short description of test [2]: human hepatoma cell viability loss – ATP luminescence, cytotoxicity control for P. falciparum antimalarial project, primary screen (AID 2303;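 active means inhibition above 50%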;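 further: 0% = DMSO wells and 100% = digitonin-killed cells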). The settings on record: HepG2 viability, 24-48 h, at 10 µM, stronger effect = higher value.
Test [3] concerns the target L-lactate dehydrogenase (Plasmodium falciparum (isolate CDC / Honduras)) (UniProt Q27743). Nature of the test: PfLDH activity inhibition – cell lysate, 3D7 strain, counter-screen for P. falciparum growth inhibition project (AID 2304).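 Further: 0% = vehicle and 100% = reference inhibitor.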 The settings on record: P. falciparum 3D7 crude extract, LDH APAD/NBT absorbance; at 2 µM; stronger effect = higher value.
Test [4] can be described thus: inhibition of 3D7 malaria parasite growth – strain 3D7 (AID 2306).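 Further: 0% = DMSO wells and 100% = chloroquine plus artemisinin control wells.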 The settings on record: P. falciparum 3D7 erythrocytic growth, LDH absorbance, 72 h; at 2 µM; stronger effect = higher value.
The target of test [5] is Calcium-dependent protein kinase 1 (Plasmodium falciparum (isolate 3D7)) (UniProt P62344). Description: PfCDPK1 kinase inhibitors, biochemical, TCAMS library (AID 1159585; cut-off not given, nearly all actives have IC50 up to about 0.98 µM;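 further: inhibitors leave more ATP so luminescence rises with inhibition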). To be noted: recombinant PfCDPK1, Kinase-Glo ATP depletion luminescence.
Test [6] addresses Plasmodium falciparum protein kinase 6 (PK6, PF3D7_1337100) (UniProt Q8IDW1). Description: PfPK6 kinase inhibitors, biochemical, TCAMS library (AID 1159586). The settings on record: recombinant PfPK6, Kinase-Glo ATP depletion luminescence.
Test [7] deals with Protein kinase 7 (PK7), Plasmodium falciparum 3D7 (PF3D7_0213400) (UniProt Q7YTF7). Nature of the test: inhibition of Plasmodium PK7 catalytic activity – biochemical, TCAMS antimalarial set, Kinase-Glo luminescence (AID 1159587). The settings on record: recombinant PfPK7, Kinase-Glo ATP depletion luminescence.
For test [8], the target named is Calcium-dependent protein kinase 4 (Plasmodium falciparum (isolate 3D7)) (UniProt Q8IBS5). Description: PfCDPK4 kinase inhibitors, biochemical, TCAMS library (AID 1159588; cut-off not given, nearly all actives have IC50 up to about 0.91 µM). The settings on record: recombinant PfCDPK4, Kinase-Glo ATP depletion luminescence.

“And” between values parts separate entries of the source, which are not always exact repeats. Identical values can stand only once. For some assays here: Entries with a potency or affinity are not part of this list. Some compounds were tested as several samples or in several runs, with calls that do not always agree. The source made the active and inactive calls. Unless noted, how the calls were made is not given here.

Chain of Calcium-dependent protein kinase 4 (Plasmodium falciparum (isolate 3D7)) (Q8IBS5 whole entry, looked up): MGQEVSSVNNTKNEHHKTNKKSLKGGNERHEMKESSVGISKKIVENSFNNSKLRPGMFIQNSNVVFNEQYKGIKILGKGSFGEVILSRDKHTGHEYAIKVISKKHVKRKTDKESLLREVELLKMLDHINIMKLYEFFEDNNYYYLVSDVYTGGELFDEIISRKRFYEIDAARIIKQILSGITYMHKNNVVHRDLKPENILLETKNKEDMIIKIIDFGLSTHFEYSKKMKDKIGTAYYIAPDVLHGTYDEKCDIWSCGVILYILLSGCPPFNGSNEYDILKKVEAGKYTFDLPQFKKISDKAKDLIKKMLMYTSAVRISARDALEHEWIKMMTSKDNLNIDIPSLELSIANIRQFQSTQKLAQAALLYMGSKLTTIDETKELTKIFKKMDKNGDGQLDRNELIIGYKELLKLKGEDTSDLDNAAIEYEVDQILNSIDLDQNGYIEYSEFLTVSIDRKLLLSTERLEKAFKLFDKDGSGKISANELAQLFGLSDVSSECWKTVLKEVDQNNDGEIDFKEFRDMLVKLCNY
Chain of Calcium-dependent protein kinase 1 (Plasmodium falciparum (isolate 3D7)) (P62344 whole entry, looked up): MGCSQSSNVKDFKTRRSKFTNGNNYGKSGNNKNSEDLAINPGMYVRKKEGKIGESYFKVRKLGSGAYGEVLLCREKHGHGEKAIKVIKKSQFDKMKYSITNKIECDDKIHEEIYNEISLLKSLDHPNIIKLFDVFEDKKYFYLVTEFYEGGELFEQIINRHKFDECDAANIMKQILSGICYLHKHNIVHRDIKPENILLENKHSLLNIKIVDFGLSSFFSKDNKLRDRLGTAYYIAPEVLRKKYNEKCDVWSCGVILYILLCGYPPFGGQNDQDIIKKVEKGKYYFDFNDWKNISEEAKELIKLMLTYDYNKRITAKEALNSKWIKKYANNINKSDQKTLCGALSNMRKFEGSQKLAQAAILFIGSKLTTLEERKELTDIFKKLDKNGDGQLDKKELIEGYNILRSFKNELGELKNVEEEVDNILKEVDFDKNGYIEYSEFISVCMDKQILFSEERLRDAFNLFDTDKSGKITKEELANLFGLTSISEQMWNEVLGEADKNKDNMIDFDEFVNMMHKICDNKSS
Chain of L-lactate dehydrogenase (Plasmodium falciparum (isolate CDC / Honduras)) (Q27743 whole entry, looked up): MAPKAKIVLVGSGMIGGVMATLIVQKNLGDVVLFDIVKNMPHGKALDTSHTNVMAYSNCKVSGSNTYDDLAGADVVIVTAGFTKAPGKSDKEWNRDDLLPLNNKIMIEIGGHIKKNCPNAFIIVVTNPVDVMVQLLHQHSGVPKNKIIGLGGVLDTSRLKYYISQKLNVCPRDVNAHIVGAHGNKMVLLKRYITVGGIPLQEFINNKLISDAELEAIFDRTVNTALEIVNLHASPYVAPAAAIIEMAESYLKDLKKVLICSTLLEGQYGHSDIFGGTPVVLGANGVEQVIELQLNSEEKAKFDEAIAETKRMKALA
Chain of Plasmodium falciparum protein kinase 6 (PK6, PF3D7_1337100) (Q8IDW1 1-305): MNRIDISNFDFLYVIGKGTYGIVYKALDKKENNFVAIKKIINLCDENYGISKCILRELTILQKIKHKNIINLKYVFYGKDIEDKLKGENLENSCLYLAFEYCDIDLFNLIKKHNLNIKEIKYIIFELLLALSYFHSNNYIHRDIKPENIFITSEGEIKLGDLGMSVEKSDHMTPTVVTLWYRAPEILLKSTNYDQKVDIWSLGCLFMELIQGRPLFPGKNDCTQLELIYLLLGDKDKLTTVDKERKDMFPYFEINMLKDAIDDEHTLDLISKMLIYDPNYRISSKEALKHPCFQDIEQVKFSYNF
Chain of Protein kinase 7 (PK7), Plasmodium falciparum 3D7 (PF3D7_0213400) (Q7YTF7 1-343): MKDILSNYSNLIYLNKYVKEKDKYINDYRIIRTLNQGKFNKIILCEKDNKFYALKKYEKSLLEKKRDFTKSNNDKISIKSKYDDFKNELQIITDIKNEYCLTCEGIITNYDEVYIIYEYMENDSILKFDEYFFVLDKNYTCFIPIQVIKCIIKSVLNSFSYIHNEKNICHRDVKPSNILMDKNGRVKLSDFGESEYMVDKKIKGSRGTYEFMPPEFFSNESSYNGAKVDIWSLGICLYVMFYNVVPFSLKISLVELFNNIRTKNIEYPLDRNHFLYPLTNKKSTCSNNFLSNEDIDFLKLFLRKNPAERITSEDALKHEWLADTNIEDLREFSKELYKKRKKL

For `Fc1ccc2[nH]cc(CCN3CCC(CNCc4ccccc4)CC3)c2c1`, the growth inhibition was 94% (active) in test [1] and 100% (active) in test [4]. In addition, the results for the inhibition in test [2] and in test [3] were 67% (active) and 4% (inactive), respectively. Moreover, the result in test [5], in test [6], in test [7] and in test [8] was inactive.

For `N#Cc1c(Cl)cccc1Oc1ccc(S(=O)(=O)NC2CCC(CN3CCC(c4c[nH]c5ccccc45)CC3)CC2)cc1` (configuration not stated), the growth inhibition in test [1] is 36% (inactive) and 16% (inactive); in test [4], 101% (active) and 85% (active). Besides, the inhibition is 31% (inactive) and 29% (inactive) in test [2]; 3% (inactive) and -3% (inactive) in test [3]. Besides, the outcome in test [5], in test [6], in test [7] and in test [8] was inactive.

As for `CC(Cc1ccc(Sc2ccccc2)cc1)NCC(O)c1cccc(C(F)(F)F)c1` (configuration not stated), the growth inhibition in test [1] is 53% (active); in test [4], 99% (active). Besides, the results for the inhibition in test [2] and in test [3] were -1% (inactive) and 2% (inactive), respectively. The result in test [5], in test [6], in test [7] and in test [8] was inactive.

With `CC[C@H]1CN2CC[C@H]1C[C@H]2[C@H](O)c1cc(-c2ccccc2C)nc2ccc(OC)cc12`, the growth inhibition in test [1] is 98% (active); in test [4], 100% (active). Further, the inhibition in test [2] was 16% (inactive); in test [3], 2% (inactive). The outcome in test [5], in test [6], in test [7] and in test [8] was inactive.

Turning to `Cc1ccc2[nH]cc(C3CCN(CC4CCC(NC(=O)/C=C/c5ccc(Cl)c(Cl)c5)CC4)CC3)c2c1` (configuration not stated), the growth inhibition is 46% (inactive) and 86% (active) in test [1]; 101% (active) and 94% (active) in test [4]. For the same compound, the inhibition in test [2] was 29% (inactive) and 37% (inactive); in test [3], -10% (inactive) and 0% (inactive). Further, the outcome in test [5], in test [6], in test [7] and in test [8] was inactive.

As to `CC(=O)C1(c2ccccc2)CCN(CCC2(c3ccc(Cl)c(Cl)c3)CN(C(=O)Nc3cccc(C(F)(F)F)c3)CCO2)CC1` (configuration not stated), the growth inhibition was 66% (active) in test [1] and 95% (active) in test [4]. Moreover, the inhibition in test [2] was 24% (inactive); in test [3], 8% (inactive). The outcome in test [5], in test [6], in test [7] and in test [8] was inactive.

As to `O=[N+]([O-])c1ccc(Oc2c(Cl)cc(S(=O)(=O)NC3CCC(CN4CCC(c5c[nH]c6ccccc56)CC4)CC3)cc2Cl)c(Cl)c1` (configuration not stated), the growth inhibition in test [1] was 64% (active); in test [4], 100% (active). The inhibition in test [2] is 30% (inactive); in test [3], -4% (inactive). Moreover, the outcome in test [5], in test [6], in test [7] and in test [8] was inactive.

Take `O=C(/C=C/c1ccc(Cl)c(Cl)c1)N1CCC(CN2CCC(c3c[nH]c4cc5c(cc34)OCO5)CC2)CC1`: the values for the growth inhibition in test [1] and in test [4] were 75% (active) and 102% (active), respectively. The inhibition in test [2] is 41% (inactive); in test [3] it was -2% (inactive). The result in test [5], in test [6], in test [7] and in test [8] was inactive.

Regarding `COc1cccc(C=CC(=O)NC2CCC(CN3CCC(c4c[nH]c5ccccc45)CC3)CC2)c1OC` (configuration not stated), the figures for the growth inhibition in test [1] and in test [4] were 40% (inactive) and 102% (active), respectively. The inhibition in test [2] was 37% (inactive); in test [3] it was -1% (inactive). Further, the outcome in test [5], in test [6], in test [7] and in test [8] was inactive.

In the case of `COc1ccc(C[C@H](C)NC[C@H](O)c2cccc(Cl)c2)cc1F`, the growth inhibition in test [1] is 75% (active); in test [4], 89% (active). Further, the inhibition in test [2] was 6% (inactive); in test [3], -2% (inactive). Further, the outcome in test [5], in test [6], in test [7] and in test [8] was inactive.

As for `O=C(O)c1ccc2nc(-c3ccc(-c4ccccc4)cc3)n(C3CCN(Cc4ccc(-c5ncc[nH]5)cc4)CC3)c2c1`, the growth inhibition in test [1] is 99% (active); in test [4], 91% (active). Further, the inhibition was 3% (inactive) in test [2] and 1% (inactive) in test [3]. The outcome in test [5], in test [6], in test [7] and in test [8] was inactive.

In the case of `O=C(C=Cc1ccccc1C(F)(F)F)NC1CCC(CN2CCC(c3c[nH]c4ccccc34)CC2)CC1` (configuration not stated), the growth inhibition was 47% (inactive) and 90% (active) in test [1]; 102% (active) in test [4]. Moreover, the inhibition was 47% (inactive) and 73% (active) in test [2]; -1% (inactive) and 1% (inactive) in test [3]. Further, the result in test [5], in test [6], in test [7] and in test [8] was inactive.

On to `Cc1[nH]c2ccccc2c1C1=CCN(CCCCCC23CCCc4cccc(c42)NC3=O)CC1` (configuration not stated), for which the growth inhibition is 91% (active) in test [1] and 94% (active) in test [4]. The results for the inhibition in test [2] and in test [3] were 11% (inactive) and 5% (inactive), respectively. Further, the result in test [5], in test [6], in test [7] and in test [8] was inactive.

`CN(c1cc(NC(=O)c2ccccc2)ccn1)C1CCN(Cc2cccc(F)c2)CC1`: the results for the growth inhibition in test [1] and in test [4] were 94% (active) and 92% (active), respectively. The inhibition in test [2] was -6% (inactive); in test [3], -3% (inactive). Also, the result in test [5], in test [6], in test [7] and in test [8] was inactive.

On to `OC(CNC1CCCCCC1)c1ccc(Cl)c(Cl)c1` (configuration not stated), for which the values for the growth inhibition in test [1] and in test [4] were 98% (active) and 99% (active), respectively. In addition, the inhibition in test [2] and in test [3] was -3% (inactive) in each case. For the same compound, the result in test [5], in test [6], in test [7] and in test [8] was inactive.

For the compound `Cc1cc(C2CCCCN2C)ccc1-c1ccc(C(=O)N2CCc3cc4c(cc32)C2(CCN(C)CC2)CO4)cc1` (configuration not stated), the figures for the growth inhibition in test [1] and in test [4] were 94% (active) and 95% (active), respectively. Further, the inhibition in test [2] is 37% (inactive); in test [3] it was 1% (inactive). Further, the outcome in test [5], in test [6], in test [7] and in test [8] was inactive.

Turning to `O=C(Cc1c(-c2ccccc2)[nH]c2ccccc12)NC1CCC(CN2CCC(c3c[nH]c4ccccc34)CC2)CC1` (configuration not stated), the growth inhibition in test [1] was 75% (active); in test [4], 103% (active). The inhibition in test [2] was 31% (inactive); in test [3], 1% (inactive). Besides, the result in test [5], in test [6], in test [7] and in test [8] was inactive.

Take `COc1cc(NC(=O)c2nn(CCCN3CCC4(CC3)C(=O)NCN4c3ccccc3)cc2-c2ccc(Cl)c(Cl)c2)cc(OC)c1OC`: the growth inhibition is 75% (active) in test [1] and 97% (active) in test [4]. Moreover, the inhibition in test [2] is -4% (inactive); in test [3], 1% (inactive). Besides, the result in test [5], in test [6], in test [7] and in test [8] was inactive.

As to `CN(c1cc(NC(=O)c2ccc(F)cc2)ccn1)C1CCN(Cc2cccc(C#N)c2)CC1`, the growth inhibition in test [1] was 83% (active); in test [4], 97% (active). Also, the inhibition was 73% (active) in test [2] and 1% (inactive) in test [3]. Besides, the result in test [5], in test [6], in test [7] and in test [8] was inactive.
